Source: PubChem BioAssay (several laboratories)
This is a sample that favours compounds with a hit; in the whole collection about 2% have one here.
Jurkat NFkB inh: inhibitors of the PMA/ionomycin-induced NF-kB reporter in Jurkat cells | PMA/ionomycin-induced NF-kB luciferase reporter, luminescence | inhibition, % at 4 µM | actives 0.53% (n = 330,000) | AID 435003; in the data active = inhibition above about 50%
GalR3 antagonist: blocks the human galanin receptor 3; O60755; HEK293 GalR3-CNG cAMP membrane potential fluorescence; galR3 body fused to GalR1 C-terminus; inhibition, % at 3 µM; actives 0.44% (n = 360,000); AID 651719;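 active = inhibition above the screen-wide average plus 3 SD, cut at about 13% in these data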;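 note: forskolin and galanin both at EC90 stimulate the cells; cAMP rise reported by CNG channel membrane potential dye signal; 0% = forskolin plus galanin with DMSO and 100% = forskolin alone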
697 NFkB inh: lowers PMA/ionomycin-induced NF-kB signal in 697 B cells. 697 B-cell NF-kB luciferase reporter, 16 h. inhibition, % at 4 µM. actives 0.33% (n = 330,000). AID 435022; in the data active = inhibition above about 35%
Gli-Sufu block: Gli-Sufu pathway antagonism | Sufu-KO-LIGHT fibroblasts, Gli luciferase reporter luminescence | inhibition, % at 5 µM | actives 0.74% (n = 340,000) | AID 588413;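 active = inhibition above about 55%, limit read from the data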;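 note: 0% = DMSO-treated cells and 100% = wells with medium but no cells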
COUP-TFII inh: inhibitors of human COUP-TFII (NR2F2) | HEK293T NGFI-A luciferase reporter, luminescence | AID 686940 | inhibition, % at 8.6 µM | actives 0.7% (n = 370,000);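 active = inhibition above a per-plate cutoff, mean inhibition of test wells between control levels plus 3 SD, cut at about 38% in these data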;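 note: cells cotransfected with COUP-TFII expression vector driving the NGFI-A reporter; 0% = median of COUP-TF2 test wells and 100% = reporter-only cells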
Target sequence (P24468 whole entry, looked up): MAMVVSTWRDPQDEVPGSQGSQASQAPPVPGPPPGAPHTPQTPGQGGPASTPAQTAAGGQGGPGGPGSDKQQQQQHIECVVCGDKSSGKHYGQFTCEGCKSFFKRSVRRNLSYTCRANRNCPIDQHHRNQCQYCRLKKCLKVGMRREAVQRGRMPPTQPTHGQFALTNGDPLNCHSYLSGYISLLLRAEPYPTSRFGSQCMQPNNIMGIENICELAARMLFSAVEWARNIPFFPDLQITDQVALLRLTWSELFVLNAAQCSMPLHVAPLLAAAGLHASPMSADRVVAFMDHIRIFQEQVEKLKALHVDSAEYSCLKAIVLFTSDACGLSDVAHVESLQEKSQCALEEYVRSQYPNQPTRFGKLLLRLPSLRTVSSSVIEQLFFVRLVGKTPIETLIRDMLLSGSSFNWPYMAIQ
Starred values were filed as active, the others as inactive; . = not tested or not shown.

SMILES	Jurkat NFkB inh	GalR3 antagonist	697 NFkB inh	Gli-Sufu block	COUP-TFII inh
COc1ccc(CNC(=O)c2cc3c(C)nc4ccccc4c3o2)c(OC)c1	43	.	14	57*	.
COC(=O)C(C)Sc1nc2c(c(=O)[nH]c(=O)n2C)n1CCCc1ccccc1 (stereo not given)	-9	53*	5	4	-10
O=[N+]([O-])c1cc(CN2CCN(c3ccccc3)CC2)c(O)c2ncccc12	9	-6	-6	80*	9
O=[N+]([O-])c1cc(Cl)cc(/C=N\Nc2ccccn2)c1O	-12	0	-8	57*	-5
CCc1ccc(C2=NNC(=Nc3cccc(S(=O)(=O)N(C)C)c3)SC2)cc1	2	-5	-26	26	41*
CN1C(=O)C[C@@](C#N)(C(=O)N2CCOCC2)[C@H]1c1ccccc1	.	.	.	.	-9
CC(=NNC(=S)N1CCC1)c1ccccn1	.	-1	.	89*	6
C[C@H](O)[C@@H]1CN2CCc3c([nH]c4c(-c5ccc6c(c5)OCO6)cccc34)[C@@H]2C[C@@H]1N(C)C(=O)c1ccco1	.	.	.	.	-25
CC(=O)O[C@H]1[C@H](OC(C)=O)C[C@]2(OC(C)=O)C[C@H]1OC2=O	.	.	.	.	3
C1CSC2(N1)C1CC3CC(C1)CC2C3 (stereo not given)	21	3	15	-1	-7
COC1=C(N)C(=O)c2nc(-c3nc(C(=O)O)c(C)c(-c4ccc(OC)c(OC)c4O)c3N)ccc2C1=O	-17	.	-151	89*	.
COc1ccccc1NC(CC(=O)c1ccccc1)C(=O)OCC(=O)c1ccc(C)cc1 (stereo not given)	-117	-6	-149	4	-13
O=C(CSc1nnc(COc2ccccc2)n1-c1ccccc1)Nc1ccc2c(c1)OCCO2	.	.	.	.	-8
CC(C)CNC(=O)C1CSCCS(=O)(=O)N1Cc1ccccc1 (stereo not given)	.	.	.	.	-7
COC[C@@H]1CCCN1c1cccc2c1S(=O)(=O)N1CC[C@@H](C1)O2	.	.	.	.	-35
Cc1ccc(-c2cc(C(=O)NN=C/C=C/c3ccco3)[nH]n2)cc1C	.	.	.	.	3
CN(c1ccccc1)S(=O)(=O)c1ccc(NC(=O)c2ccccc2)cc1	-5	-4	0	-13	14
Cc1ccccc1N1CCN(C(=O)CCn2nnc3ccccc32)CC1	.	.	.	.	-32
S=C(NCc1ccccn1)NN=Cc1ccccn1	.	-8	.	74*	-32
O=C(N/N=C/c1c(O)ccc2ccccc12)c1cccnc1	13	-16	-1	68*	-21
Cc1ccc(-c2nc3cc(Cl)ccc3o2)cc1	-135	1	-198	-56	-51
O=S(=O)(c1cccs1)N1CCN(CC(O)COc2cc(Cl)ccc2Cl)CC1 (stereo not given)	19	68*	-9	40	4
Brc1ccc(C2=CC(c3cccs3)n3ncnc3N2)cc1 (stereo not given)	-8	-3	-31	98*	4
Cc1cc(C(C)(C)CC(C)(C)C)ccc1OCCOCC[N+](C)(C)Cc1ccccc1	17	8	23	65*	17
CC1CCC(C(C)C)C(OCC(O)CN2CCCC(C)C2)C1 (stereo not given)	-7	-4	-6	7	-8
SMILES	Jurkat NFkB inh	GalR3 antagonist	697 NFkB inh	Gli-Sufu block	COUP-TFII inh
CCOC(=O)COc1ccc2c3c(c(=O)oc2c1C)CCC3	4	-5	4	11	3
Cc1ccc(C(=O)Oc2coc(CSc3ncccn3)cc2=O)cc1[N+](=O)[O-]	.	.	.	.	4
CC(=O)N1C[C@@H](c2c[nH]c3ccccc23)C=C[C@H]1C(=O)NS(=O)(=O)c1ccc(C)cc1	.	.	.	.	-17
NC(=O)c1ccc(N=C2C(=O)Nc3ccc([N+](=O)[O-])cc32)cc1	-7	13*	-7	6	-6
COc1ccc(N=C(NN)c2ccc3ccccc3n2)cc1	-32	-9	-126	49	75*
C=CCn1cc(/C=C/c2cc[n+](C)cc2)c2ccccc21	21	-10	5	66*	49*
O=[N+]([O-])c1ccc2[nH]c3nc4ccccc4nc3c2c1	-15	-14	-11	57*	24
CC(=O)N1CCN(c2ccc(Oc3ccc([N+](=O)[O-])c(C(F)(F)F)c3)cc2)CC1	21	.	-14	67*	.
C[C@H]1[C@@H](NCc2cccs2)CC[C@@]23CCCN2C(=O)CCC[C@@H]13	.	.	.	.	-5
CCn1c2c(c(=N)c3c1CCC3)CCCC2	41	-1	-9	4	15
Cc1ccc(S(=O)(=O)N(C)C)cc1NC(=S)N1CCN(Cc2ccc3c(c2)OCO3)CC1	20	-3	-26	55*	19
COc1ccccc1NC(=O)COC(=O)c1ccc([N+](=O)[O-])s1	-5	13*	33	-6	-26
CC(C)n1cc(/C=C/c2cc[n+](C)cc2)c2ccccc21	20	-9	-18	71*	34
OC1(c2cccc(C(F)(F)F)c2)CCN(c2ncnc3c2[nH]c2ccc(F)cc23)CC1	.	-4	.	-20	47*
COc1cccc(C(=O)N/N=C(/c2ccccc2)c2ccccn2)c1	27	5	-44	81*	0
O=C1c2cccc3c([N+](=O)[O-])ccc(c23)C(=O)N1Cc1cccnc1	.	30*	.	3	-17
COc1cc(/C=N/NC(=O)c2cncc(Br)c2)cc([N+](=O)[O-])c1O	5	25*	8	-1	11
O=C(CCc1ccccc1)N[C@H]1[C@@H](OC(=O)c2ccco2)CCC[C@]12C(=O)N(Cc1ccccc1)c1ccccc12	.	.	.	.	12
O=C(NN=Cc1c(O)ccc2ccccc12)c1ccncc1	.	-6	.	87*	-13
CCOC(=O)N1CCN(C(=O)C[C@H]2C[C@@]3(C(=O)OC)C(=C[C@H](C(C)(C)C)O[C@@H]3C)N(Cc3cccc4ccccc34)C2=O)CC1	.	.	.	.	20
COC(=O)[C@]12C[C@H](CC(=O)NCc3ccc(C)o3)C(=O)N(Cc3ccc(Cl)cc3Cl)C1=C[C@H](COCc1ccccc1)O[C@@H]2C	.	.	.	.	16
C=CCN1C(C(=O)OC)CN(Cc2cn(Cc3ccc(OC)cc3)nn2)CCS1(=O)=O (stereo not given)	.	.	.	.	-8
COc1cccc(C(=O)Nc2ccc3c(c2)CCCN3C(=O)c2cccs2)c1OC	-9	0	-45	-9	8
O=C(CNS(=O)(=O)c1cc2ccccc2s1)N1CCN(c2ccccn2)CC1	.	.	.	.	15
CC(C)(C)OC(=O)NCCCCCNC(=O)c1nc[nH]c1C(=O)NCc1ccc(CNC(=O)OC(C)(C)C)cc1	8	-3	-26	27	72*
COc1ccc(-n2ncc3c(N4CCCCC4)ncnc32)cc1	15	.	-26	56*	.
COCCCN1C(=O)[C@H](CC(=O)N2CCN(C(=O)c3ccco3)CC2)[C@]2(C(=O)OC)CCCCC=C12	.	.	.	.	13
CCOC(=O)[C@@]12CCC3=C1N(CCC3)C(=O)[C@H](CC(=O)NCc1ccccc1)C2	.	.	.	.	-19
COCc1ccc(C(=O)Nc2cccc(S(=O)(=O)N(C)c3ccccc3)c2)cc1	22	-8	-8	4	29
Cc1cc(/C=C2/SC(=S)N(c3cccc(C(F)(F)F)c3)C2=O)c(C)n1-c1cccnc1	-3	.	-31	71*	.
